Rows were chosen to be rich in hits. Some 21% of all compounds tested hit in one or more screens of this group.
Cycloheximide cs = counter-screen for Shiga toxin inhibitors: cycloheximide protein synthesis inhibition; cell reporter, cycloheximide protein synthesis inhibition counterscreen; max response, %; hit rate 12% among 300,000; AID 2314; in the data active = max response mostly above about 13%, no sharp cut-off; inactive = mostly below about 14%; also: read at 38.3 µM for the half of the compounds with a filed dose
FBPA Giardia inh = blocks Giardia fructose-bisphosphate aldolase activity; A8B2U2; purified Giardia FBPA; Potency, µM (doses to about 59.6 µM), usual class: inhibitors; hit rate 0.71% among 290,000; also: nearly all actives have a fitted effect of over 55% in size
Target sequence (A8B2U2 whole entry, looked up): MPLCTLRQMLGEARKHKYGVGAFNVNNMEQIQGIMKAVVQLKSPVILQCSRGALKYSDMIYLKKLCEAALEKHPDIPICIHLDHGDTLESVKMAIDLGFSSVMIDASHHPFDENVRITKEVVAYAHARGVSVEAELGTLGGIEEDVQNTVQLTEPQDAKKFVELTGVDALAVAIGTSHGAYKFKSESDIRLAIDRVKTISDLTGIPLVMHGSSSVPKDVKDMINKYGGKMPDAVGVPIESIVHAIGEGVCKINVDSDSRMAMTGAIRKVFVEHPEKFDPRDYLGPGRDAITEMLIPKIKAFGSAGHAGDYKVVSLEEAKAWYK
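Giardia FBPA (40 nM reagent) was preincubated 10 min at RT with compound (up to 57.5 uM final), then substrate plus GAPDH/TPI/NAD/arsenate coupling system with diaphorase/resazurin was added; resorufin fluorescence (525/598 nm) was read after 20 min.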
Pf growth 96h = P. falciparum growth inhibition at 96 hours | P. falciparum luciferase reporter growth, 96 h | Potency, µM (doses to about 28.7 µM), usual class: inhibitors | hit rate 6.9% among 320,000 | AID 504834
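P. falciparum expressing integrated firefly luciferase grown in erythrocytes (2% hematocrit, 0.05% parasitemia final) with compounds for 96 hours at 37 C, 5% CO2. Growth inhibition read as loss of luminescence after adding luciferase detection reagent.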
Shiga toxin inh = inhibitors of Shiga toxin in Vero cells. inhibition, % at 38.7 µM. Vero cells, Shiga toxin protein synthesis inhibition reporter. hit rate 9.2% among 290,000; in the data active = inhibition mostly above about 28%, no sharp cut-off; inactive = mostly below about 43%
NS1 function inh = blocks influenza NS1 protein function | hit rate 0.4% among 270,000 | Potency, µM (series often up to 46.1 µM); calls by dose curve; also: actives are rising curves; nearly all actives have a fitted effect of over 50% in size
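A cell-based growth assay was used: compounds that relieve NS1-induced slow growth of budding yeast raise OD600. Assay medium was yeast nitrogen base with ammonium sulphate and -URA supplement, pH 6.0, with 2% galactose.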
Pf growth 48h = P. falciparum growth inhibition at 48 hours (one generation); Potency, µM (highest dose often 28.7 µM), hits mostly inhibitors; P. falciparum luciferase growth in erythrocytes, 48 h; AID 504832; hit rate 5.9% among 310,000
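Compounds are pin-transferred into medium, infected erythrocytes (2% hematocrit, 0.1% parasitemia final) are added, and plates sit one parasite generation at 37 C in 5% CO2. Detection reagent is then added and luminescence measured.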
Large screens that a line does not name were inactive. Unless noted, calls follow the shape of the dose curve; as a rule, active = well fitted curve in the direction sought with a large enough effect; inconclusive = small, poorly fitted or top-dose-only effect, or another doubt; inactive = no such curve, though single readings can be large; an effect the other way counts as inactive or inconclusive.

O=C(CSS(=O)(=O)O)N1CCN(C(=O)c2ccoc2)CC1	none
COC(=O)C(O)(c1ccc(NC(=O)NC2CCCCC2)cc1)C(F)(F)F (stereo not given)	Cycloheximide cs 35, Shiga toxin inh 39
CCOC(=O)c1c(C)[nH]c(C(=O)Cn2c(=O)c3c(ncn3CC)n(Cc3ccccc3)c2=O)c1C	Pf growth 96h 10µM, Pf growth 48h 8.3µM
O=C(COc1ccccc1F)Nc1cc(S(=O)(=O)N2CCOCC2)ccc1N1CCOCC1	Pf growth 96h inconclusive, Pf growth 48h 12µM (no result: NS1 function inh)
CCn1cnc2c1c(=O)n(Cc1cccc([N+](=O)[O-])c1)c(=O)n2Cc1ccccc1	Pf growth 96h inconclusive, Pf growth 48h 8.3µM
Cc1cccc2nc(CSc3nnc(N)s3)cn12	Cycloheximide cs 22.1, Shiga toxin inh 65.2 (no result: NS1 function inh)
COCCN(Cc1nc(C(c2ccccc2)c2ccccc2)no1)C(C)C	Pf growth 96h inconclusive
O=C(c1ccc(Cn2cc(Cl)cn2)o1)N1CCN(Cc2ccc3c(c2)OCO3)CC1	Pf growth 96h 13µM, Pf growth 48h inconclusive
COc1ccccc1CC(=O)Nc1ccc(S(=O)(=O)N2CCOCC2)cc1	none
CC(Oc1ccccc1)C(=O)Nc1nnc(S(=O)(=O)Nc2ccccc2)s1 (stereo not given)	none
CCc1ccc(NC(=O)C(=S)NC2CCCCC2)cc1	Cycloheximide cs 23, Shiga toxin inh 57
Nc1nc(N)c(Cn2ccnc2)c(=O)[nH]1	none (no result: Cycloheximide cs, FBPA Giardia inh, Pf growth 96h, Shiga toxin inh, Pf growth 48h)
Cc1ccc2cc(CNC(C)C)c(=O)[nH]c2c1	Pf growth 96h 5.2µM (no result: Pf growth 48h)
Cc1cc(C)c(C)c(S(=O)(=O)NCCN2CCOCC2)c1C	none
COCCn1c(C)cc(/C=C2/SC(=O)N(C(C)C(=O)OC)C2=O)c1C (stereo not given)	Cycloheximide cs 53, Shiga toxin inh 89
COc1cc(NC(=O)CSc2ccc(-c3ccco3)nn2)cc(OC)c1	Pf growth 96h 10µM (no result: FBPA Giardia inh)
Cc1cccc(Nc2nnc(SCC(=O)N(C)C3CCS(=O)(=O)C3)s2)c1C (stereo not given)	Pf growth 96h 2.9µM, Pf growth 48h inconclusive
C/C(=N\NC(=O)c1ccc(O)cc1)c1cc2ccccc2o1	Cycloheximide cs 29, Pf growth 96h inconclusive, Shiga toxin inh 59 (no result: NS1 function inh)
Cc1nc(NC(=O)c2cnccn2)ccc1Br	Cycloheximide cs 43, Shiga toxin inh 107
COc1cc(/C=C/C(=O)OCc2cn3cc(Cl)ccc3n2)ccc1O	Pf growth 96h inconclusive, Pf growth 48h 10µM
CC(=O)N1CCC(=NNc2nc3ccccc3s2)CC1	Cycloheximide cs 45, Shiga toxin inh 91 (no result: NS1 function inh)
CCC(CC)c1nnc(NC(=O)C2CC(=O)N(C3CCCC3)C2)s1 (stereo not given)	none
O=C(c1ccccc1)N1CCN(Cc2ccc3c(c2)OCO3)CC1	none
O=C1CCC(=O)N1OCCOc1ccc2c(c1)CCC2	Cycloheximide cs 24, Shiga toxin inh 47
Cc1ccc(Nc2nnc(SCC(=O)Nc3cccnc3Cl)s2)cc1C	Cycloheximide cs 27, Shiga toxin inh 52
COc1ccc(CC(=O)OC(C)C(=O)c2ccc(C)cc2)cc1 (stereo not given)	Pf growth 96h inconclusive (no result: FBPA Giardia inh)
CCCc1cc(=O)[nH]c(SCC(=O)Nc2sccc2C#N)n1	none (no result: Cycloheximide cs, FBPA Giardia inh, Shiga toxin inh, NS1 function inh)
COC(=O)CSc1ncnc2c1sc1nc3c(cc12)COC(C)(C)C3	Pf growth 96h inconclusive
O=C(c1ccc(F)cc1)C1CCN(C(=O)c2ccccc2F)CC1	Pf growth 96h inconclusive
C[C@H](O)C(N)C(=O)O (stereo not given in full)	none (no result: Pf growth 96h, NS1 function inh, Pf growth 48h)
CN(Cc1ccccc1)c1oc(COc2ccccc2F)nc1C#N	Shiga toxin inh 89 (no result: Pf growth 48h)
CSCC[C@H](NC(=O)[C@H](Cc1c[nH]c2ccccc12)NC(=O)CNC(=O)[C@H](Cc1ccc(O)cc1)NC(=O)[C@H](C)NC(=O)[C@H](CCC(=O)O)NC(=O)[C@H](CCC(=O)O)NC(=O)[C@H](CCC(=O)O)NC(=O)[C@H](CCC(=O)O)NC(=O)[C@H](CCC(=O)O)NC(=O)[C@H](CC(C)C)NC(=O)[C@H](Cc1c[nH]c2ccccc12)NC(=O)[C@@H]1CCCN1C(=O)CNC(=O)[C@@H]1CCC(=O)N1)C(=O)N[C@@H](CC(=O)O)C(=O)N[C@@H](Cc1ccccc1)C(=O)NCC(=O)O	none (no result: Pf growth 96h, NS1 function inh, Pf growth 48h)
Cc1ccccc1CNC(=O)c1ccccc1N(C)S(=O)(=O)c1ccccc1	Pf growth 48h inconclusive (no result: Shiga toxin inh)
Cc1csc(NC(=O)CCSCCc2ccccn2)n1	Pf growth 96h 9.3µM (no result: Pf growth 48h)
Cc1ccc(Cl)cc1NC(=O)c1cc(NC(=O)C2CCCCC2C(=O)O)ccc1N1CCOCC1 (stereo not given)	NS1 function inh inconclusive
CCc1ccc(-c2ccc(C(=O)O)c(C)n2)cc1	Cycloheximide cs 40, Shiga toxin inh 47
COCCCNC(=O)CCN1N=C(c2ccccc2)CCC1=O	none
CC(=O)Nc1ccc(Oc2ccccc2)cc1	Pf growth 96h inconclusive, Pf growth 48h inconclusive
CCc1ccc(-c2nc(CSCC(=O)N3CCN(c4ccccn4)CC3)c(C)o2)cc1	none (no result: Pf growth 96h)
CCc1nc2nc(C)c(NS(=O)(=O)c3ccc(Cl)cc3)c(=O)n2[nH]1	none
COc1ccc(C(=O)N2CCN(Cc3ccc4c(c3)OCO4)CC2)cc1OC	Pf growth 96h 9.3µM
Cc1ccc2[nH]c(=O)c(CNC(C)(C)C)cc2c1	FBPA Giardia inh inconclusive
CC(C)c1ccc(/C=C/C(=O)NCCC2=CCCCC2)cc1	Cycloheximide cs 17
Cc1cc(/C=C(\C#N)C(=O)Nc2ccc(F)cc2)c(C)n1-c1ccc(N2CCOCC2)c([N+](=O)[O-])c1	Pf growth 48h 7.4µM (no result: Pf growth 96h)
CCN(CC)C(=O)CC(c1ccc(N(C)C)cc1)c1c(OC)cc(OC)c2c(-c3ccccc3)cc(=O)oc12 (stereo not given)	Pf growth 96h 2.1µM, Pf growth 48h 3.7µM
C=CCc1cc(OC)ccc1OCCOCCN1CCc2ccccc2C1	FBPA Giardia inh inconclusive, Pf growth 96h 13µM (no result: NS1 function inh)
O=C(C[C@@H]1C=Cc2ccccc2N1C(=O)c1ccccc1)c1ccccc1	none (no result: Cycloheximide cs, FBPA Giardia inh, Pf growth 96h, Shiga toxin inh, Pf growth 48h)
N#Cc1ccc(C(=O)OCC(=O)Nc2cccnc2Cl)cc1	none (no result: Cycloheximide cs, FBPA Giardia inh, Shiga toxin inh, NS1 function inh)
Cc1ccc(C)c(CN2CCC(n3nnc4cc(F)ccc43)CC2)c1	Pf growth 96h 13.1µM, Pf growth 48h 8.28µM
COc1ccccc1OCC(=O)N(Cc1nc(-c2ccc(Cl)cc2)no1)C(C)C	Pf growth 96h 4.1µM (no result: Pf growth 48h)
